Experiment [1] is described as follows: Quantitative highthroughput screen to assess conditional lethalithy of P12 Ichikawa cells grown in Human Plasma-Like Medium with dialyzed fetal bovine serum (HPLM+ds) (AID 1963879). For viability: series mostly up to about 46 µM. Note: nearly all actives have a fitted effect of over 35% in size. The settings on record: Potency: viability. A digest of the protocol: (§1)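 Each medium arm—HPLM with 10% dialyzed FBS, or RPMI1640 with 5 mM glucose and 10% untreated or dialyzed FBS—was screened against an 11-point, 3-fold compound titration for 48 h at 37 °C, with CellTiter-Glo luminescence as endpoint.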

Experiment [2] can be described thus: Quantitative highthroughput screen to assess conditional lethalithy of P12 Ichikawa cells grown in RPMI1640 with dialyzed fetal bovine serum (RPMI+ds) (AID 1963880).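 For viability: 100% = DMSO wells and 0% = empty wells on each plate.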 Note: nearly all actives have a fitted effect of over 35% in size. The conditions noted are these: Potency: P12-Ichikawa viability. A digest of the protocol:
as §1

Experiment [3] is described as follows: Quantitative highthroughput screen to assess conditional lethalithy of P12 Ichikawa cells grown in RPMI1640 with untreated serum (RPMI+s) (AID 1963881).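 For viability: series mostly up to about 46 µM; 100% = DMSO wells and 0% = empty wells without cells.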 Note: nearly all actives have a fitted effect of over 35% in size. The settings on record: Potency: viability. A digest of the protocol: as §1
A short description of experiment [4]: Quantitative highthroughput screen to assess conditional lethalithy of SEM cells grown in Human Plasma-Like Medium with dialyzed fetal bovine serum (HPLM+ds) (AID 1963882). For viability: series mostly up to about 46 µM. Note: nearly all actives have a fitted effect of over 35% in size. The gist of the method:
as §1

Experiment [5] can be described thus: Quantitative highthroughput screen to assess conditional lethalithy of SEM cells grown in RPMI1640 with unreated serum (RPMI+s) (AID 1963883).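 For viability: 100% = DMSO wells and 0% = empty wells without cells.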 Note: nearly all actives have a fitted effect of over 35% in size. A digest of the protocol:
as §1

A short description of experiment [6]: Quantitative highthroughput screen to assess conditional lethalithy of SEM cells grown in RPMI1640 with dialyzed fetal bovine serum (RPMI+ds) (AID 1963884).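 For viability: series mostly up to about 46 µM; 100% = DMSO control wells and 0% = empty wells without cells.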 Note: nearly all actives have a fitted effect of over 35% in size. The gist of the method: as §1
A short description of experiment [7]: Cellular viability qHTS for adrenocortical cancer (ACC) cell line SW-13 (AID 1963989).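 For activity (max response): cells grown in serum-free medium with ITS supplement; % is set by controls: 0 for no effect and ±100 for the full control effect.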 Note: nearly all actives have a fitted effect of over 65% in size. The conditions noted are these: SW-13 ACC cells viability, CellTiter-Glo, 48 h; activity (max response): hits give low values. A digest of the protocol:
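Here, serum-free SW-13 cultures were dosed up to 46 uM. Following 48 h, ATP-dependent luminescence (CellTiter-Glo) reported viable cells, and logistic modeling produced IC50 values.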

Experiment [8] in a line: Cellular viability qHTS for adrenocortical cancer (ACC) cell line NCI-H295R (AID 1963990). Note: nearly all actives have a fitted effect of over 60% in size. A digest of the protocol:
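Viability of NCI-H295R after 48 h of treatment (final up to 46 uM) measured through cellular ATP luminescence.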

Drawing on PubChem BioAssay (NCATS), this text covers Potency and activity (max response) for 25 compounds.

The structures appear in SMILES notation. Records with an inconclusive call do not appear. A number with no mark means an inactive call. Active and inactive are the calls of the source. Calls come from the whole dose curve; as a rule, active = well fitted curve in the direction sought with a large enough effect; inconclusive = small, poorly fitted or top-dose-only effect, or another doubt; inactive = no such curve, though single readings can be large; an effect the other way counts as inactive or inconclusive.
Potency is the fitted concentration of half-maximal effect.

`CCNC(=O)CCCC=CC[C@@H]1[C@H](C=CC(O)CCc2ccccc2)[C@@H](O)C[C@@H]1O` (stereo not given in full): the Potency entry in experiment [1], in experiment [2], in experiment [3], in experiment [4] and in experiment [5] was “inactive” in each case.

For `C=CCc1ccc(O)c(-c2ccc(O)c(CC=C)c2)c1`, the results for the Potency in experiment [1], in experiment [2] and in experiment [3] were 132 nM (active), 526 nM (active) and 1050 nM (active), respectively.

Consider `Cn1cc(-c2ccc3ncc(Cc4ccc5ncccc5c4)n3n2)cn1`, for which the Potency entry in experiment [1], in experiment [2], in experiment [3] and in experiment [8] was “inactive” throughout. In addition, the Potency is 8330 nM (active) in experiment [4], 9350 nM (active) in experiment [5] and 10500 nM (active) in experiment [6]. Further, in experiment [7], the activity (max response) is 2.95%.

Turning to `Cc1c[nH]c(C=C2C(=O)Nc3ccccc32)c1CCC(=O)O`, the Potency in experiment [1] was 2640 nM (active); in experiment [4], 833 nM (active).

As for `COC(=O)C=CC(=O)OC`, the Potency was 935 nM (active) in experiment [1]; 1480 nM (active) in experiment [2]; 2640 nM (active) in experiment [3]; 1320 nM (active) in experiment [5]; 2640 nM (active) in experiment [6].

In the case of `COc1cc2nc(N(C)CCCNC(=O)C3CCCO3)nc(N)c2cc1OC` (stereo not given), the Potency result in experiment [1], in experiment [2], in experiment [3], in experiment [4], in experiment [5] and in experiment [6] was “inactive” throughout. Further, the Potency result in experiment [8] was “inactive”. For the same compound, in experiment [7], the activity (max response) was -10.5%.

As to `O=c1[nH]c(=O)n([C@H]2C[C@@H](O)[C@@H](CO)O2)cc1C(F)(F)F`, the Potency in experiment [1] was 1180 nM (active); in experiment [3], 3720 nM (active); in experiment [5], 9350 nM (active).

As for `CCC(=O)NC[C@H](Cc1ccc(OCCc2nc(-c3ccccc3)oc2C)cc1)NC(C)=CC(=O)c1ccc(C(F)(F)F)cc1`, the Potency was 10500 nM (active) in experiment [1], 16600 nM (active) in experiment [2] and 16600 nM (active) in experiment [3].

As for `CNC(=O)c1cccc(-c2ccc3c(N4CCOC[C@H]4C)nc(N4CCOC[C@H]4C)nc3n2)c1`, the Potency in experiment [1] is 74.3 nM (active); in experiment [5], 2640 nM (active); in experiment [6], 469 nM (active).

`CC=C(C)C(=O)O[C@H]1C(C)=C[C@]23C(=O)[C@@H](C=C(CO)[C@@H](O)[C@]12O)[C@H]1[C@@H](C[C@H]3C)C1(C)C`: in experiment [1], the Potency result is “inactive”. In addition, the Potency in experiment [3] is 6.6 nM (active).

`CCCCCN=C(N)NN=Cc1c[nH]c2ccc(OC)cc12`: the results for the Potency in experiment [1], in experiment [2] and in experiment [3] were 13200 nM (active), 14800 nM (active) and 13200 nM (active), respectively.

For the compound `CC(C)N(CC[C@H](c1ccccc1)c1cc(CO)ccc1O)C(C)C`, the Potency entry in experiment [1], in experiment [2], in experiment [3], in experiment [4], in experiment [5] and in experiment [6] was “inactive” throughout.

As for `CCOC1OC(=O)C[C@H]1NC(=O)[C@@H]1CCCN1C(=O)[C@@H](NC(=O)c1ccc(N)c(Cl)c1)C(C)(C)C` (stereo not given in full), the Potency in experiment [1] is 1660 nM (active); in experiment [2], 3320 nM (active); in experiment [3], 1870 nM (active). Besides, the Potency entry in experiment [4], in experiment [5] and in experiment [6] was “inactive” throughout.

On to `CO[C@@H]1[C@@H](O)[C@H](O)[C@@H](n2c3c(Cl)cccc3c3c4c(c5c6cccc(Cl)c6[nH]c5c32)C(=O)NC4=O)O[C@@H]1CO`, for which the Potency in experiment [1] was 296 nM (active); in experiment [2] it was 264 nM (active); in experiment [3], 235 nM (active); in experiment [4], 590 nM (active); in experiment [5] it was 235 nM (active); in experiment [6], 469 nM (active).

For the compound `COc1nccc(-c2c(-c3ccc(F)cc3)ncn2C2CCNCC2)n1`, the Potency entry in experiment [1], in experiment [2], in experiment [3], in experiment [4] and in experiment [8] was “inactive” each time.

With `CO[C@H]1O[C@@H]2O[C@@]3(C)CC[C@@H]4[C@@H](C)CC[C@@H]([C@H]1C)[C@@]24OO3`, the Potency entry in experiment [1] and in experiment [4] was “inactive” throughout. For the same compound, the results for the Potency in experiment [2] and in experiment [3] were 14800 nM (active) and 16600 nM (active), respectively.

Take `COc1cc2c(cc1O)CCC1C2CC[C@@]2(C)C1CC[C@@H]2O` (stereo not given in full): the Potency in experiment [1] is 1870 nM (active).

Consider `O=C(O)C=Cc1ccc(O)c(O)c1`, for which the Potency in experiment [1] is 26400 nM (active); in experiment [2], 26400 nM (active); in experiment [6], 14800 nM (active).

As to `COc1cc(C(=O)NS(=O)(=O)c2ccccc2C)ccc1Cc1cn(C)c2ccc(NC(=O)OC3CCCC3)cc12`, the Potency result in experiment [1] was “inactive”. For the same compound, the Potency is 20900 nM (active) in experiment [4] and 28200 nM (active) in experiment [8].

Turning to `CCC(=C(c1ccc(O)cc1)c1ccc(OCCNC)cc1)c1ccccc1`, the values for the Potency in experiment [1], in experiment [4] and in experiment [5] were 4180 nM (active), 13200 nM (active) and 7430 nM (active), respectively.

Consider `CN[C@H]1[C@@H](O[C@@H]2[C@H](O[C@@H]3[C@@H](O)[C@@H](O)[C@@H](N=C(N)N)[C@@H](O)[C@@H]3N=C(N)N)O[C@H](C)[C@@]2(O)C=O)O[C@@H](CO)[C@@H](O)[C@H]1O`, for which the Potency result in experiment [1], in experiment [3], in experiment [4], in experiment [5] and in experiment [6] was “inactive” each time.

For the compound `N[C@H](Cc1c[nH]c2ccccc12)C(=O)O`, in experiment [7], the activity (max response) is 5.49%. Besides, the Potency entry in experiment [8] was “inactive”.

With `CC(=O)O/N=C1/C(c2c(O)[nH]c3cc(Br)ccc23)=Nc2ccccc21`, the Potency was 25100 nM (active) in experiment [7] and 15800 nM (active) in experiment [8].

For `Cc1c(I)c(=O)n(-c2ccccc2)n1C`, the activity (max response) in experiment [7] is 0.251%. In experiment [8], the Potency result was “inactive”.

For the compound `COc1ccc(Cl)cc1-c1cc(=O)[nH]c(=S)n1CC(N)=O`, in experiment [7], the activity (max response) was -3.52%. For the same compound, the Potency result in experiment [8] was “inactive”.
